Screening results from PubChem BioAssay.
Rows were chosen to be rich in hits. Some 19% of all compounds tested hit in one or more screens of this group.
IL-1B inflam inh: blocks inflammasome-driven IL-1 beta release | THP-1 LPS/ATP IL-1B secretion, AlphaLISA, 16 h; stronger effect = lower value | activity change, % at 57.5 µM | actives 4.7% (n = 360,000) | AID 743279; in the data active means activity change below about -50%; inconclusive means mostly about -30% to -49%; further: on the % scale 0 is the no-effect control and ±100 the full control effect
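Secreted IL-1B measured by AlphaLISA bead assay after 16 h compound exposure of THP-1 cells; compounds (final up to 57.5 uM) added 1 h before LPS (250 ng/mL) and ATP (1.25 mM) stimulation; lower signal means less secretion.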
TDP1 inh: inhibitors of human tyrosyl-DNA phosphodiesterase TDP1 | recombinant TDP1, AlphaScreen DNA substrate cleavage | Potency, µM (series often up to 130 µM), for inactives: top-dose activity change, negative = inhibition, hits mostly inhibitors | Q9NUW8 | actives 0.28% (n = 350,000); further: potency means the concentration at half of the fitted maximal effect; on the % scale 0 is the no-effect control and ±100 the full control effect; nearly all actives have a fitted effect of over 40% in size
Target sequence (Q9NUW8 whole entry, looked up): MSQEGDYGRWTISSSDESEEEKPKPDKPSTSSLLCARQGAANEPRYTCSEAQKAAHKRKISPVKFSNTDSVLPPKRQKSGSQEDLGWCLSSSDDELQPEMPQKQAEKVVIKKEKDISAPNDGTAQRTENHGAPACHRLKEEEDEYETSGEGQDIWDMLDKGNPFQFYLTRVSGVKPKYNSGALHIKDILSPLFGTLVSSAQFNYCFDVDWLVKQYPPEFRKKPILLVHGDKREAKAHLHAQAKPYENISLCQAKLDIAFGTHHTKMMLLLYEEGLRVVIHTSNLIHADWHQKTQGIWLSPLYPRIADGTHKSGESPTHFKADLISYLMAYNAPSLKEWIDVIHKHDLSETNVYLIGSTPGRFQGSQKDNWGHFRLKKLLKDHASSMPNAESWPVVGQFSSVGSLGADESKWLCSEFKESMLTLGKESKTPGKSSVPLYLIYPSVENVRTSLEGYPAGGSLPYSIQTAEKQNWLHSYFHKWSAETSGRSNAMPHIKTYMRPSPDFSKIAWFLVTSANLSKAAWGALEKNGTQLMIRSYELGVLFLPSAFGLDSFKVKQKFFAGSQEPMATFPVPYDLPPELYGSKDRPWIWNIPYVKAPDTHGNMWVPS
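Recombinant human Tdp1 (E. coli-expressed, 1 nM final) preincubated with compounds 15 min at room temperature, then 5'-biotin/3'-phosphotyrosine-FITC DNA substrate (15 nM final) added for 5 min. AlphaScreen beads (10 ug/ml final) added 10 min; cleavage lowers signal.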
TGFb inhibitor: inhibitors of TGF-b signaling; HepG2 CAGA-GFP TGF-b/SMAD3 reporter, GFP fluorescence, 18 h; TGF-beta stimulated, 500 pg/mL final; Potency, µM (top dose mostly 46.1 µM), for the others: top-dose activity, negative = inhibition, actives largely listed as inhibitors; actives 1.2% (n = 410,000); further: potency means the concentration at half of the fitted maximal effect; on the % scale 0 is the no-effect control and ±100 the full control effect; nearly all actives have a fitted effect of over 65% in size
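First, reporter cells (HEPG2 CAGA-GFP) rested 2 h at 37 degrees C. Next, compounds were pinned in and TGF-beta added to 500 pg/mL final. After 18 h, GFP was imaged per cell and summed per well.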
TDP1 cell CPT: growth inhibition of DT40 Tdp1-/-;hTDP1 cells with camptothecin (screen for TDP1 inhibitors); chicken DT40 Tdp1-/-;hTDP1 cells + 20 nM CPT, ATP luminescence, 48 h; Potency, µM (doses to about 46.2 µM), for inactives: at the top dose activity change, negative = growth inhibition, actives largely listed as inhibitors; actives 12% (n = 420,000); further: potency means the concentration at half of the fitted maximal effect; on the % scale 0 is the no-effect control and ±100 the full control effect; nearly all actives have a fitted effect of over 55% in size
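Chicken DT40 Tdp1-/- cells complemented with human TDP1, 400 cells/well, exposed to compounds plus 20 nM camptothecin for at least 48 h at 37 C; viability read as ATP content by CellTiter-Glo luminescence.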
HepG2 viability: kills HepG2 cells in TGF-b inhibitor counter-screen | HepG2 CAGA-GFP viability, ATP luminescence, 18 h | Potency, µM (series often up to 46.1 µM), inactives show at the top dose activity change, negative = cytotoxicity, hits mostly cytotoxic | actives 0.76% (n = 410,000) | AID 588856; further: potency means the concentration at half of the fitted maximal effect
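CellTiter-Glo luminescence gave cytotoxicity after 18 hours at 37 degrees C. The cells were HepG2 CAGA-GFP in 1% FBS DMEM, stimulated with 500 pg/mL TGF-beta after compound addition. %Activity was normalised to no-cell wells (complete cell-killing) and DMSO (no toxicity), and curves were fitted and classified.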
DT40 TDP1 no CPT: qHTS for Inhibitors of human tyrosyl-DNA phosphodiesterase 1 (TDP1): qHTS in cells in absence of CPT | DT40 Tdp1-/- hTDP1 cells, no CPT, ATP luminescence, 48 h | Potency, µM (highest dose often 46.2 µM), for inactives: at the highest dose activity change, negative = growth inhibition, most hits filed as inhibitors | actives 15% (n = 420,000); further: potency means the concentration at half of the fitted maximal effect; on the % scale 0 is the no-effect control and ±100 the full control effect; nearly all actives have a fitted effect of over 55% in size
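Seeded 400 DT40-hTDP1 cells/well (vehicle DMSO, no 20 nM CPT); pinned compounds; ≥48 hr at 37 °C; CellTiter-Glo luminescence as viability measure.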
The depositor's hits bear a star; ? = inconclusive; / = no result given; [ ] = remark or other dose. Unless noted, the call rests on the fitted dose curve; in most records, active means well fitted curve in the direction sought with a large enough effect; inconclusive means small, poorly fitted or top-dose-only effect, or another doubt; inactive means no such curve, though single readings can be large; an effect the other way counts as inactive or inconclusive.

SMILES | IL-1B inflam inh | TDP1 inh | TGFb inhibitor | TDP1 cell CPT | HepG2 viability | DT40 TDP1 no CPT
COc1ccc(C(=O)C2CCCN(C3Cc4ccccc4C3)C2)c(OC)c1 (stereo not drawn) | 0 | 6% | 9% | 21µM* | -22% | 10µM*
Cc1cc(N2CCN(C(=O)c3ccco3)CC2)n2nc(-c3cccc(Cl)c3)cc2n1 | -66* | 4% | ? | 23µM* | -22% | ?
CC1(C(=O)Nc2ccc(Cl)c(Cl)c2)CCN1C(=O)CCC1CCCC1 (stereo not drawn) | 4 | / | ? | 23µM* | -20% | 23µM*
CCOc1ccc2cc(S(=O)(=O)N3CCCCC3)ccc2c1 | 8 | / | -24% | 29µM* | 18µM* | ?
Cc1ccc(CCNC(=O)c2cc(S(=O)(=O)N3CCCC3)cn2C)cc1 | -7 | / | -22% | -21% | -18% | -23%
CC(=O)C(C)n1c(CN2CCN(C(=O)c3ccco3)CC2)nc2c1c(=O)n(C)c(=O)n2C (stereo not drawn) | -2 | 1% | 5% | -2% | 4% | 5%
Cc1cc(N2CCN(C(=O)c3ccco3)CC2)n2nc(C)c(-c3ccc(Cl)cc3)c2n1 | / | 5% | / | / | / | /
O=C1CC(c2nc(-c3ccccc3)no2)CN1c1ccc2c(c1)OCCO2 (stereo not drawn) | / | 2% | -2% | -10% | -18% | -12%
Cc1oc(-c2cccc(Cl)c2)nc1CN1CCCC(C(=O)NC(C)c2ccc3c(c2)OCCO3)C1 (stereo not drawn) | ? | 4% | ? | 21µM* | -33% | 12µM*
O=C(CC1(O)C(=O)N(CCc2ccccc2)c2ccccc21)c1ccccn1 (stereo not drawn) | -10 | 6% | 1% | 2.6µM* | 0% | 5.2µM*
COc1cccc(NC(=O)Cn2c(=O)n(-c3ccc(Cl)cc3)c(=O)c3sc4ccccc4c32)c1 | / | 4% | 0% | ? | -24% | ?
COc1ccc(NC(=O)c2c(N)c(C(=O)c3ccc(OC)cc3)n3ccccc23)cc1 | / | 0% | -10% | -23% | -6% | ?
CC(C)c1ccc2oc(-c3ccc(Cl)c(NC(=O)c4cccs4)c3)nc2c1 | / | -2% | -3% | / | -26% | /
CCOC(=O)c1c(CSc2nc(C)cc(C)c2C#N)n(C)c2cc(Br)c(OC(C)=O)cc12 | 58 | 5% | 10% | ? | 14% | 26µM*
Cc1cc(C)cc(N(CC(=O)N/N=C/c2ccncc2)S(=O)(=O)c2ccccc2)c1 | -54* | 2% | -29% | -27% | -1% | -27%
CCCCNc1oc(-c2ccc(COc3ccccc3C)o2)nc1C#N | / | 5% | -18% | ? | -46% | ?
COc1ccc(-c2cnc(SCC(=O)Nc3ccc4c(c3)OCO4)n2Cc2ccco2)cc1 | -73* | 11% | ? | 18µM* | -1% | 18µM*
CCCCCCCCN1C(=O)[C@H](CC(=O)N2CCCC2)C[C@@]2(C(=O)OCC)CCCC=C12 | ? | / | / | 8.2µM* | / | 8.2µM*
COc1ccc(C(=O)NC(=O)COC(=O)CCS(=O)(=O)c2ccc(C)cc2)cc1 | 4 | -1% | 1% | -5% | -6% | 6%
Cc1ccccc1NC(=O)c1ccc(CN2CC(=O)N3CCCCC3C2=O)cc1 (stereo not drawn) | 4 | / | 1% | 3% | 1% | -10%
COc1ccc(NS(=O)(=O)c2ccc3c(c2)n(C)c(=O)c(=O)n3C)cc1Cl | / | 0% | -14% | -12% | -9% | ?
COc1ccc(NS(=O)(=O)c2ccc3nc(COc4cccc5ccccc45)[nH]c3c2)cc1 | -16 | -1% | ? | 16µM* | -22% | 21µM*
COCCNc1nc2c(c(=O)n(Cc3cccc(Cl)c3)c(=O)n2C)n1C | 37 | / | 8% | ? | 7% | ?
Cc1ccc2cccc(OCC(=O)N(C)CC(=O)Nc3ccc(F)cc3)c2n1 | -6 | 0% | 4% | -20% | -13% | -8%
O=C(c1ccco1)N1CCC2(CC1)CN(C(c1ccccc1)c1ccccc1)C2 | / | / | / | ? | / | 15µM*
SMILES | IL-1B inflam inh | TDP1 inh | TGFb inhibitor | TDP1 cell CPT | HepG2 viability | DT40 TDP1 no CPT
COc1ccc2sc(-c3ccc(S(C)(=O)=O)cc3)c(C#CCO)c2c1 | -55* | -1% | ? | 15µM* | -35% | 21µM*
O=C(Nc1ccc2c(c1)OCO2)c1ccc([N+](=O)[O-])cc1[N+](=O)[O-] | 22 | 1%[0.0935 µM] | ? | ? | -11% | ?
COc1ccc(NC(=O)C(NS(=O)(=O)c2ccc3c(c2)CCCC(=O)N3)C(C)C)c(OC)c1 (stereo not drawn) | / | 0% | -17% | -14% | -3% | 0%
Cc1sc2nc(CSCC(=O)Nc3ccc(Cl)cc3F)[nH]c(=O)c2c1C | -4 | -14%[0.505 µM] | 4% | 3% | -14% | -4%
CCOc1ccc(NC(=O)CCc2c(C)nc3c(-c4ccccc4)c(C)nn3c2C)cc1 | / | 3% | -4% | -17% | -13% | ?
Cc1cc(C(=O)N(C)CC(=O)Nc2ccc(Cl)c(C(F)(F)F)c2)no1 | -10 | / | -6% | -26% | -16% | 16µM*
CCOC(=O)CC(CC(C)=O)C(=O)OCC (stereo not drawn) | / | 6% | / | / | / | /
CCOc1ccc(NCc2nc3ccccc3n2CCOc2ccc(C)cc2)cc1 | / | 15% | ? | 6.5µM* | -29% | 8.2µM*
Cc1ccc(S(=O)(=O)c2cnc(SCC(=O)Nc3cccc(Cl)c3)nc2N)cc1C | / | 3% | ? | ? | -3% | 23µM*
COc1ccc(-c2nc3c(c(SCc4cc(C)ccc4C)n2)Cc2c(CO)cnc(C)c2O3)cc1 | / | 3% | 27% | -4% | 2% | -2%
CC(C)Cc1ccc(C(C)C(=O)Nc2ccc(O)cc2)cc1 (stereo not drawn) | 3 | 2% | ? | 23µM* | -46% | 13µM*
Cc1ccccc1OCC(=O)Nc1cc(C)c(O)c(-c2nc3ccccc3o2)c1 | / | / | 19% | 10µM* | -15% | ?
O=C(CN1CCCC1)NCC12CC3CC(CC(C3)C1)C2 | -14 | 6% | -7% | -22% | 3% | -19%
C=CCc1cccc(/C=N/NC(=O)C(=O)Nc2ccc(C)cc2)c1O | 31 | 0% | 2% | 3.7µM* | -20% | 5.2µM*
O=C(CCNS(=O)(=O)c1ccc2c(c1)CCN2C(=O)C1CC1)Nc1ccc(OC(F)(F)F)cc1 | / | -10% | -5% | ? | -6% | ?
